Source: PubChem (several laboratories)
The list is not random: actives were taken first. Their share in the collection is about 28%.
CYP2C9 inh – blocks human cytochrome P450 2C9; hit rate 20% among 96,000; CYP2C9 Supersomes, luciferin-H conversion, luminescence; inhibition, % at 5 µM;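 active means blocking of liver enzyme CYP2C9 beyond about 50% at 5 µM, limit read from the data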
CYP2C19 act – cytochrome P450 2C19 (human) activation; P33261; recombinant CYP2C19, luciferin-H EGE luminescence; active compounds read high; 0 = fully inhibited enzyme, 1 = untreated enzyme; activation factor at 5 µM; 96,000 tested, under 10 active;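 active means activation factor of at least 2 at 5 µM in the primary screen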;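 further: 0 = wells with 2.5 mM tranylcypromine and 1 = vehicle-only wells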
Target sequence (P33261 whole entry, looked up): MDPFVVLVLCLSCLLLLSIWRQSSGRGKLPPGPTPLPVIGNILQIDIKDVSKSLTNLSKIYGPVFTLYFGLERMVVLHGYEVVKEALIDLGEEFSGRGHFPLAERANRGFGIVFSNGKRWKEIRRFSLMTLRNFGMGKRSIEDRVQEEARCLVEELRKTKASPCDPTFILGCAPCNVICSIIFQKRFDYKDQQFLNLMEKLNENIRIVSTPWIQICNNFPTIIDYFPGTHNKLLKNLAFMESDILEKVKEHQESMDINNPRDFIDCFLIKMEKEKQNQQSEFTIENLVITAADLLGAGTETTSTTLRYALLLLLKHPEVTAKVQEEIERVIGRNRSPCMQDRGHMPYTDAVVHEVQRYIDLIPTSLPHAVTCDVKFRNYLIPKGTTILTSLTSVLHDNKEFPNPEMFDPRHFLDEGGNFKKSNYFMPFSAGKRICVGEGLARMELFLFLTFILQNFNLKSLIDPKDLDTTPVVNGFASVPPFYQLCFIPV
D1 allo mod – D1 dopamine receptor (human) allosteric modulation. HEK293 D1, CRE-luciferase, dopamine EC30 potentiation; actives deviate in either direction. P21728. AID 641. B-score at 10 µM. hit rate 5.9% among 58,000;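 active means luminescence count or its row- and column-corrected plate score outside the 99.7% band of the plate's sample wells, on either side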
CYP2C19 inhib – human CYP2C19 inhibition; CYP2C19 Supersomes, luciferin-H EGE luminescence, 30 min; hit rate 21% among 96,000; inhibition, % at 5 µM;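 active means CYP2C19 inhibition above a set limit at 5 µM in the primary screen, cut at about 50% in these data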;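 further: plate controls were negative control wells for no effect and 2.5 mM tranylcypromine positive control for full effect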
CYP2C9 act – increases human cytochrome P450 2C9 activity; P11712; recombinant CYP2C9, luciferin-H conversion, luminescence; active compounds read high; factor 1 = untreated enzyme, 0 = blocked; activation factor at 5 µM; hit rate 1.4% among 96,000;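 active means activation factor of 2 or more for CYP2C9 at a 5 µM dose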;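 further: 0 = sulfaphenazole-blocked wells and 1 = vehicle-only wells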
DAT uptake mod – changed human dopamine transporter uptake under cocaine IC80; hit rate 1.3% among 110,000; LLC-PK1 hDAT cells, [14C]-dopamine uptake with cocaine IC80; actives deviate in either direction; B-score at 10 µM; Q01959;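 active means Z score or B-score, a plate-position-corrected score, falls beyond the plate's 99.7% confidence bounds, in either direction; inactive means both scores lie inside the 99.7% bounds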;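 further: scored against the spread of the other compound wells on the same plate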
* = called active by the depositor.

Screening Cc1cccc(-c2nnc(SCCOc3ccc4c(C)cc(=O)oc4c3)o2)c1 returned CYP2C9 inh 47, CYP2C19 act 0.6, CYP2C19 inhib 41, CYP2C9 act 0.5 and DAT uptake mod 0.61.
For Cc1[nH]nc2c1C(=O)CC(C)(C)C2 the results were CYP2C9 inh 1, CYP2C19 act 1, D1 allo mod -0.23, CYP2C19 inhib -2, CYP2C9 act 1 and DAT uptake mod -1.3.
CN1c2ccccc2C(C)(C)C12C=Nc1c(cc(N3CCOCC3)c3ccccc13)O2 (configuration not stated) was read as CYP2C9 inh 70*, CYP2C19 act 0.7, CYP2C19 inhib 30, CYP2C9 act 0.3 and DAT uptake mod 0.34.
Screening Cc1ccc2[nH]c(=O)c(C(c3nnnn3CC3CCCO3)N3CCCc4ccccc43)cc2c1 (configuration not stated) returned CYP2C9 inh 60*, CYP2C19 act 0.6, D1 allo mod 1.3, CYP2C19 inhib 40, CYP2C9 act 0.4 and DAT uptake mod 0.84.
COc1ccc(C2/C=C\CN(C(=O)c3ccccc3)CC(=O)N2Cc2ccc(F)cc2)cc1 (configuration not stated) was read as DAT uptake mod 0.049.
For Cc1occc1-c1nnc(SCC(=O)Nc2nc3ccccc3s2)o1 the results were CYP2C9 inh 75*, CYP2C19 act 0.2, CYP2C19 inhib 79*, CYP2C9 act 0.2 and DAT uptake mod 0.1.
O=C(CSc1nc2ccccc2nc1SCC(=O)N1CCCCC1)N1CCCCC1 was read as CYP2C9 inh 95*, CYP2C19 act 0.8, D1 allo mod 0.13, CYP2C19 inhib 20, CYP2C9 act 0 and DAT uptake mod 1.6.
For O=S(=O)(NC1CCCCC1NS(=O)(=O)c1ccc(F)cc1)c1ccc(F)cc1 (configuration not stated) the results were CYP2C9 inh 87*, CYP2C19 act 0.4, D1 allo mod 0.66, CYP2C19 inhib 62*, CYP2C9 act 0.1 and DAT uptake mod -0.72.
CCc1nc(C)cc(N)c1OCc1ccccc1 was read as CYP2C9 inh 1, CYP2C19 act 1, D1 allo mod -0.69, CYP2C19 inhib 4, CYP2C9 act 1 and DAT uptake mod -0.0025.
N=c1oc2ccc3ccccc3c2cc1-c1nnc2n1CCCCC2 was read as CYP2C9 inh -115, CYP2C19 act 0.8, D1 allo mod 0.081, CYP2C19 inhib 24, CYP2C9 act 2.1* and DAT uptake mod 3.4*.
For Cc1cnc(-c2nnc(N(C)C(=O)c3ccncc3)s2)cn1 the results were D1 allo mod -0.89.
CCCS(=O)(=O)N1CCC(C(=O)c2cccc(C(F)(F)F)c2)CC1 was read as CYP2C9 inh -8, CYP2C19 act 0.6, D1 allo mod 0.96, CYP2C19 inhib 38, CYP2C9 act 1.1 and DAT uptake mod -0.098.
For COc1ccc(C2CC(c3c(Cl)cccc3Cl)n3nc(N)nc3N2)cc1 (configuration not stated) the results were CYP2C9 inh -5, CYP2C19 act 0.4, D1 allo mod -0.39, CYP2C19 inhib 62*, CYP2C9 act 1.1 and DAT uptake mod 0.93.
For Cc1nn(Cc2ccccc2)c(C)c1NC(=O)CSc1nc(C2CC2)nc2c1cnn2-c1ccccc1 the results were CYP2C9 inh 64*, CYP2C19 act 0.9, CYP2C19 inhib 11, CYP2C9 act 0.4 and DAT uptake mod -0.26.
Screening NC(=O)C1CCN(C(=O)c2ccc(CS(=O)(=O)c3c(Cl)cccc3Cl)o2)CC1 returned CYP2C9 inh 8, CYP2C19 act 1.1, D1 allo mod -0.022, CYP2C19 inhib -12, CYP2C9 act 0.9 and DAT uptake mod -1.5.
`CC1=C(C(=O)OCc2ccccc2)C(c2ccc3c(c2)OCO3)NC(=O)N1CCCC(=O)O` (configuration not stated) gave DAT uptake mod -0.095.
For CCOC(=O)c1nnn(-c2nonc2N)c1-c1ccc(OCC)cc1 the results were CYP2C9 inh 89*, CYP2C19 act 0, D1 allo mod 3.1, CYP2C19 inhib 99*, CYP2C9 act 0.1 and DAT uptake mod -0.13.
CCn1nc(NS(=O)(=O)c2ccccc2)c2cc3cccc(C)c3nc21 was read as CYP2C9 inh 79*, CYP2C19 act 0.9, D1 allo mod -0.073, CYP2C19 inhib 9, CYP2C9 act 0.2 and DAT uptake mod -0.024.
`O=C(Nc1ccccc1)N1CCN(c2ccc(C(F)(F)F)cn2)CC1` gave CYP2C9 inh 24, CYP2C19 act 0.7, CYP2C19 inhib 29, CYP2C9 act 0.8 and DAT uptake mod 1.4.
Screening Cn1c(C(=O)NCCN2CCc3ccccc3C2)cc2c(=O)n(C)c3ccccc3c21 returned CYP2C9 inh 31, CYP2C19 act 0.7, D1 allo mod -0.31, CYP2C19 inhib 35, CYP2C9 act 0.7 and DAT uptake mod 2.8.
For CSc1ccccc1NC(=O)c1c(C)noc1C the results were CYP2C9 inh -4, CYP2C19 act 0.9, D1 allo mod -0.59, CYP2C19 inhib 10, CYP2C9 act 1 and DAT uptake mod -0.36.
`O=C(Nc1ccn(Cc2c(F)c(F)cc(F)c2F)n1)c1ccc(COc2ccccc2Cl)cc1` gave CYP2C9 inh 66*, CYP2C19 act 0.7, CYP2C19 inhib 32, CYP2C9 act 0.3 and DAT uptake mod 0.7.
Screening C=CCSc1nc(-c2ccc3c(c2)OCO3)cc(C(F)(F)F)c1C#N returned CYP2C9 inh 39, CYP2C19 act 0.7, CYP2C19 inhib 26 and CYP2C9 act 0.6.
CCOC(=O)c1ccc(NC(=O)CN(C)S(=O)(=O)c2ccc(OC)cc2)cc1 was read as CYP2C9 inh -64, CYP2C19 act 0.9, D1 allo mod 0.74, CYP2C19 inhib 7, CYP2C9 act 1.6 and DAT uptake mod 0.45.
CCOc1ccccc1C1CC(c2ccc(F)cc2)Nc2nc(N)nn21 (configuration not stated) was read as CYP2C9 inh 24, CYP2C19 act 0.3, D1 allo mod 0.26, CYP2C19 inhib 65*, CYP2C9 act 0.8 and DAT uptake mod 0.15.
Screening Cc1ccc(-c2csc(NC(CO)c3nc4ccccc4n3CCOCCO)n2)cc1 (configuration not stated) returned DAT uptake mod 2.8*.
For COC(=O)C1=C(N)Oc2cc(C)n(CCCn3ccnc3)c(=O)c2C1c1cccc(Cl)c1 (configuration not stated) the results were CYP2C9 inh 92*, CYP2C19 act 0.2, D1 allo mod 0.017, CYP2C19 inhib 83*, CYP2C9 act 0.1 and DAT uptake mod 2.1.
Cn1c(C(=O)N2CCCc3ccccc32)cc2c(=O)n3ccccc3nc21 was read as CYP2C9 inh 65*, CYP2C19 act 0.6, D1 allo mod -0.67, CYP2C19 inhib 38 and CYP2C9 act 0.4.
O=C(O)CC1NC(=O)N(c2ccc(Cl)cc2)C1=O (configuration not stated) was read as CYP2C9 inh -22, CYP2C19 act 1.1, D1 allo mod 0.14, CYP2C19 inhib -10, CYP2C9 act 1.2 and DAT uptake mod -1.7.
Screening Cn1c(CCNC(=O)c2ccco2)nc2cc(NS(=O)(=O)c3ccccc3)ccc21 returned CYP2C9 inh 56*, CYP2C19 act 0.7, D1 allo mod -0.78, CYP2C19 inhib 31, CYP2C9 act 0.4 and DAT uptake mod -0.63.
Screening Clc1cccc(-c2nc(NCc3cccnc3)c3ccccc3n2)c1 returned CYP2C9 inh 37, CYP2C19 act 1, CYP2C19 inhib 4, CYP2C9 act 0.6 and DAT uptake mod 0.13.
